Reference: PubChem BioAssay (EPA / NIEHS)
Activity calls are given as the source filed them. The calls were made as follows: active = hit-call score of the fitted dose curve at least 0.9, where 1 is the maximum; inactive = score below 0.9.

Experiments:
[1] = biological target: Paired box protein Pax-6 (Homo sapiens) (UniProt P26367); experiment: ATG_Pax6_CIS: Attagene CIS-FACTORIAL HepG2 Assay for human Paired Box 6 (PAX6) (AID 2282956); conditions: HepG2 CIS-FACTORIAL PAX6 reporter transcription, RNA readout; actives raise or lower the signal
Chain of Paired box protein Pax-6 (Homo sapiens) (P26367 whole entry, looked up): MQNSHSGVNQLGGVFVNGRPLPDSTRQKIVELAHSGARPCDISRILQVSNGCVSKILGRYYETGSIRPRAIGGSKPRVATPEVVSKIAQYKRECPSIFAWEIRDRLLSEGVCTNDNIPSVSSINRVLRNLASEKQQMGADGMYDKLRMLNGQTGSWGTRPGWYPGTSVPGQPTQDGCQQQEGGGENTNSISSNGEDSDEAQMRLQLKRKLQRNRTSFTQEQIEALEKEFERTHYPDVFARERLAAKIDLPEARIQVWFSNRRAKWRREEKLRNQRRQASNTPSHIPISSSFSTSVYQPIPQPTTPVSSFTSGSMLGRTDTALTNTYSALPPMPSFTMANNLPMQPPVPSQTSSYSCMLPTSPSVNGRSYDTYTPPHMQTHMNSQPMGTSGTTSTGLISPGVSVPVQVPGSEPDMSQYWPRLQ
Outline: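 Multiplexed cis-reporter HepG2 system; 24 h treatment; reporter mRNA read by RT-PCR/CE fluorescence; bidirectional fit vs DMSO.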

[2] = ATG_PXRE_CIS: Attagene CIS-FACTORIAL HepG2 Assay for human Pregnane X Receptor Element (PXRE) (AID 2282957); conditions: HepG2 Attagene CIS-FACTORIAL PXRE reporter, mRNA; actives raise or lower the signal
Outline: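 Multiplexed cis-reporter assay in transiently transfected human HepG2 cells; 24 h chemical exposure. Reporter transcripts quantified by RT-PCR with fluorescent labeling and capillary electrophoresis.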

[3] = ATG_PPRE_CIS: Attagene CIS-FACTORIAL HepG2 Assay for human Peroxisome Proliferator-activated Response Element (PPRE) (AID 2282958); conditions: HepG2 PPRE cis-element reporter, Attagene transcription factor profiling; actives raise or lower the signal
Outline: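 In this cell-based multiplex, a PPRE cis element drives a reporter sequence in transiently transfected HepG2 cells. Following 24 h treatment, labeled cDNA amplicons are sized and quantified by capillary electrophoresis, with DMSO defining baseline.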

[4] = ATG_RORE_CIS: Attagene CIS-FACTORIAL HepG2 Assay for human RAR-related Orphan Receptor Element (RORE) (AID 2282959); conditions: HepG2 Attagene cis-factorial RORE reporter, mRNA; actives raise or lower the signal
Outline: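 Endogenous factor activity at a cis response element is read as reporter transcript levels in HepG2 cells, 24 h post-dose. Transcripts are quantified by RT-PCR with capillary electrophoresis, and data fitted in both directions against DMSO.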

[5] = ATG_Sox_CIS: Attagene CIS-FACTORIAL HepG2 Assay for human SRY-box transcription factor (SOX) (AID 2282960); conditions: HepG2 Attagene cis-factorial SOX reporter, mRNA; actives raise or lower the signal
Outline: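 Measures mRNA induction of a SOX1-associated reporter in HepG2 after 24 h dosing. Fluorescently labelled RT-PCR fragments are separated by capillary electrophoresis, and gain or loss relative to DMSO control is fitted.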

[6] = biological target: Transcription factor Sp1 (Homo sapiens) (UniProt P08047); experiment: ATG_Sp1_CIS: Attagene CIS-FACTORIAL HepG2 Assay for human Specificity Protein 1 (Sp1) (AID 2282961); conditions: HepG2 Sp1 cis-reporter transcription, actives raise or lower the signal
Chain of Transcription factor Sp1 (Homo sapiens) (P08047 whole entry, looked up): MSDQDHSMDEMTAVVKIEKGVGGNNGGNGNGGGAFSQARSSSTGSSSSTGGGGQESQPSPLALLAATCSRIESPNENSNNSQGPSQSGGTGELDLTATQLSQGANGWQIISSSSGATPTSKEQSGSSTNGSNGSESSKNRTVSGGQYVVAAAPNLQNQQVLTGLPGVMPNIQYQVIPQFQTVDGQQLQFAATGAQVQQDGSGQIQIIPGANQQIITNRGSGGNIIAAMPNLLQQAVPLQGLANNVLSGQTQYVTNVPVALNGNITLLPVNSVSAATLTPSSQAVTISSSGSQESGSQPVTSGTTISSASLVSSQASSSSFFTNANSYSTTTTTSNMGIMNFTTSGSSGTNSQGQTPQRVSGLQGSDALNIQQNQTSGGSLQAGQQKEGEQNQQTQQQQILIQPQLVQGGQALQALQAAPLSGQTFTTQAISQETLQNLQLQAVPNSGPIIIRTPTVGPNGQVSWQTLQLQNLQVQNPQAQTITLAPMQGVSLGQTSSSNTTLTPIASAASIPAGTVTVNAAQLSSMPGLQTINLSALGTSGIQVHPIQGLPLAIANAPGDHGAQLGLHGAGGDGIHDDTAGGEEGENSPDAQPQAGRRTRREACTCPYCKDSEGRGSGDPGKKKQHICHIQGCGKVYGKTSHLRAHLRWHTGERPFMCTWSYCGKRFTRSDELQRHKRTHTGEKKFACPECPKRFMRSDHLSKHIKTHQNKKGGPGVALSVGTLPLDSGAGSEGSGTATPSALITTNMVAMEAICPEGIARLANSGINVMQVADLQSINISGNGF
Outline: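 Cells: HepG2, transiently transfected with cis-regulated multiplexed reporters. Exposure: 24 h. Detection: reporter transcripts amplified, fluorescently labeled, restriction-digested and sized by capillary electrophoresis. Analysis: bidirectional fit relative to DMSO.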

[7] = ATG_SREBP_CIS: Attagene CIS-FACTORIAL HepG2 Assay for human Sterol Regulatory Element Binding (SREBP) (AID 2282962); conditions: HepG2 Attagene cis-factorial SREBP reporter, mRNA; actives raise or lower the signal
Outline: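 mRNA induction of transfected cis-promoter reporters in HepG2 cells, 24 h post-dose. Detection: RT-PCR with 6-FAM-labelled products, HpaI digest, capillary electrophoresis. DMSO served as negative control and baseline.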

[8] = biological target: Signal transducer and activator of transcription 3 (Homo sapiens) (UniProt P40763); experiment: ATG_STAT3_CIS: Attagene CIS-FACTORIAL HepG2 Assay for human Signal Transducer and Activator of Transcription 3 (STAT3) (AID 2282963); conditions: HepG2, Attagene cis-factorial STAT3 reporter transcription; actives raise or lower the signal
Chain of Signal transducer and activator of transcription 3 (Homo sapiens) (P40763 whole entry, looked up): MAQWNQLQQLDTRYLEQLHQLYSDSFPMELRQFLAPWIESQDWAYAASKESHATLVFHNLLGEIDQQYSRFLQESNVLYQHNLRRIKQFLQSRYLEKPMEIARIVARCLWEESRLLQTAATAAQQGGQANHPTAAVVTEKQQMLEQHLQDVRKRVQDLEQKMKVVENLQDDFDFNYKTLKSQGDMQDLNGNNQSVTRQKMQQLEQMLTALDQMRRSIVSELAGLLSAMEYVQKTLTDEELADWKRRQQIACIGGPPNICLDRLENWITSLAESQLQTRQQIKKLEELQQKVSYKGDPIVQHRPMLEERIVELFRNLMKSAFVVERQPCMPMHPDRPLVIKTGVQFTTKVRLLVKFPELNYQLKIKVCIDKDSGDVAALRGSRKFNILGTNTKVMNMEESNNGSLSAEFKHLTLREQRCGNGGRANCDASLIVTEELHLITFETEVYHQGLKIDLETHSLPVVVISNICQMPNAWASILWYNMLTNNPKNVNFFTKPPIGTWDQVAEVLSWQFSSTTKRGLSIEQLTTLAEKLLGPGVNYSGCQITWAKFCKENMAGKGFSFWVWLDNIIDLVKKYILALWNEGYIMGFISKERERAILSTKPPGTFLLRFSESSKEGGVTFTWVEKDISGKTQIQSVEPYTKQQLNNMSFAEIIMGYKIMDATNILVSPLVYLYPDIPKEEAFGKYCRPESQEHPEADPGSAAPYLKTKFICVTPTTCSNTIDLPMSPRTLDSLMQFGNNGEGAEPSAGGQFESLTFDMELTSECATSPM
Outline: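 Transcript-level reporter assay. HepG2 transient MRTU transfection, 24 h exposure, fluorescence detection after RT-PCR and CE; DMSO baseline.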

[9] = ATG_TA_CIS: Attagene CIS-FACTORIAL HepG2 Assay for human TA Basal Promoter (AID 2282964); conditions: HepG2 Attagene CIS-factorial TA basal promoter reporter; actives raise or lower the signal
Outline: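 Transient MRTU transfection of HepG2 preceded 24 h compound exposure. Reporter mRNA levels were then read by RT-PCR with capillary electrophoresis, and this background-control endpoint was fitted bidirectionally to DMSO.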

[10] = ATG_TCF_b_cat_CIS: Attagene CIS-FACTORIAL HepG2 Assay for human T-Cell-Factor with beta-catenin (TCF/b-cat) (AID 2282965); conditions: HepG2 TCF/beta-catenin cis-reporter transcription, actives raise or lower the signal
Outline: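 Using capillary electrophoresis as the read-out, labelled reporter cDNA fragments from transiently transfected HepG2 were sized and quantified. Exposure lasted 24 hours; activity in either direction was referenced to DMSO.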

Compound	outcome [1]	outcome [2]	outcome [3]	outcome [4]	outcome [5]	outcome [6]	outcome [7]	outcome [8]	outcome [9]	outcome [10]	AC50 [4]	AC50 [2]	AC50 [3]	AC50 [8]	AC50 [6]	AC50 [7]	AC50 [1]
COc1ccc(CCC(C)=O)cc1	inactive	inactive	inactive	inactive	inactive	inactive	inactive	inactive	inactive								
CCCCC(CC)COC(C)=O (stereo not drawn)	inactive	inactive	inactive	inactive	inactive	inactive	inactive	inactive	inactive	inactive							
CCCC(=O)c1ccccc1	inactive	inactive	inactive	inactive	inactive	inactive	inactive	inactive	inactive	inactive							
C[Si](C)(C)O[Si](C)(C)C	inactive	inactive	inactive	inactive	inactive	inactive	inactive	inactive	inactive								
c1ccc2cc(Nc3ccc(Nc4ccc5ccccc5c4)cc3)ccc2c1	inactive	inactive	inactive		inactive	inactive	inactive	inactive	inactive	inactive	5.31 µM (active)						
COc1ccc(N)c([N+](=O)[O-])c1	inactive	inactive	inactive	inactive	inactive	inactive	inactive	inactive	inactive	inactive							
C=C[Si]1(C)O[Si](C)(C=C)O[Si](C)(C=C)O[Si](C)(C=C)O1 (stereo not drawn)	inactive		inactive	inactive	inactive	inactive	inactive	inactive	inactive	inactive		2.51 µM (active)					
C=CCN(CC=C)CC=C	inactive	inactive	inactive	inactive	inactive	inactive	inactive	inactive	inactive								
O=C(O)CCCCCCCCCCCC(=O)O	inactive	inactive	inactive	inactive	inactive	inactive	inactive	inactive	inactive								
CCCCSCCCC	inactive	inactive	inactive	inactive	inactive	inactive	inactive	inactive	inactive	inactive							
CCCCCCOCCOCCO	inactive	inactive	inactive	inactive	inactive	inactive	inactive	inactive	inactive	inactive							
Cc1ccc(OC(=O)c2ccccc2O)cc1	inactive	inactive	inactive	inactive	inactive	inactive	inactive	inactive	inactive								
C=COCCOCCOC=C	inactive	inactive	inactive	inactive	inactive	inactive	inactive	inactive	inactive	inactive							
CC(Oc1cc(Cl)ccc1Cl)C(=O)O (stereo not drawn)	inactive			inactive	inactive	inactive	inactive	inactive	inactive	inactive		82.1 µM (active)	100 µM (active)				
C=CC(=C)CCCC(C)(C)OC(C)=O	inactive	inactive	inactive	inactive	inactive	inactive	inactive	inactive	inactive	inactive							
COc1ccc(CCO)cc1	inactive	inactive	inactive	inactive	inactive	inactive	inactive		inactive	inactive				179 µM (active)			
CC(C)CC(C)CC(O)CC(C)C (stereo not drawn)	inactive	inactive	inactive	inactive	inactive	inactive	inactive	inactive	inactive								
CCOC(=O)COC(=O)c1cc(Oc2ccc(C(F)(F)F)cc2Cl)ccc1[N+](=O)[O-]	inactive				inactive	inactive	inactive	inactive			34.3 µM (active)	9.9 µM (active)	12.4 µM (active)				
CCCCCCCCC=CCCCCCCCC1=NCCN1CCO	inactive			inactive	inactive	inactive	inactive					60.6 µM (active)	0.261 µM (active)	25.9 µM (active)			
C[C@H]1C[C@@H](O)CC(C)(C)C1	inactive		inactive	inactive	inactive	inactive	inactive	inactive	inactive	inactive		68.4 µM (active)					
CCCCOCC	inactive	inactive	inactive	inactive	inactive	inactive	inactive	inactive	inactive								
Clc1cc(Cl)c(-c2c(Cl)c(Cl)cc(Cl)c2Cl)cc1Cl	inactive		inactive	inactive	inactive			inactive	inactive			3.45 µM (active)			50 µM (active)	50 µM (active)	
Cc1cc(=O)oc2cc(N(C)C)ccc12	inactive	inactive	inactive	inactive	inactive	inactive		inactive	inactive	inactive						100 µM (active)	
O=[N+]([O-])c1ccc(O)cc1C(F)(F)F	inactive		inactive		inactive			inactive	inactive	inactive	49 µM (active)	84.1 µM (active)			100 µM (active)	100 µM (active)	
CCCCCCCCc1ccc(S(=O)(=O)O)cc1		inactive	inactive	inactive	inactive			inactive	inactive	inactive					186 µM (active)	159 µM (active)	19.7 µM (active)
